Results published in PubChem BioAssay (NCI).
The panel holds about 83,000 compounds, 20% with a hit somewhere; the sample as a whole holds those more often.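 In brief: 96-well plates, 48 h treatment, single concentration, percent growth endpoint.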 The source made the active and inactive calls.

These molecules were tested on TK-10 renal (assay: NCI-60 one-dose screen, 48 h (100 = growth as untreated, 0 = no growth, -100 = all killed)). Settings: 10 µM unless noted.
Protocol: Growth inhibition of the TK-10 human tumor cell line is measured as a screen for anti-cancer activity. Cells are grown in 96 well plates and exposed to the test compound for 48 hours. Compounds are tested at a single concentration, which is 10^-5 M for most compounds. The reported endpoint is percent growth (GI% or GIPRCNT), where numbers from 0 - 100% represent growth inhibition, and numbers from -100% - 0 represent cell death. For example, a value of 40 represents 60% growth inhibition. A value of 0 means no net growth occurred over the course of the experiment. A value of -40 indicates 40% of cells at the beginning of the experiment died by the end of the experiment. A value of -100 means all cells are dead at the end of the experiment.
NCI-60 Human Tumor Cell Lines Screen was performed using the standard one-dose NCI protocol, which is described in more detail at https://dtp.cancer.gov/discovery_development/nci-60/default.htm.
Compounds with GIPRCNT values below 10 were considered active. Activity score was based on GIPRCNT using the following formula: […]
Score is 0 for GIPRCNT values of 100 or above, 50 for GIPRCNT values of 0, and 100 for GIPRCNT values of -100.

SMILES | growth
Nc1nc(N)c2c(n1)NC(c1ccc3c(c1)OCO3)CC(c1cccc(Nc3ccncc3)c1)=N2 (stereo not given) | 99.6% (inactive)
CN1C(=O)N(C)C2C1NN=c1s/c(=C\c3ccccc3F)c(=O)n12 (stereo not given) | 63.1% (inactive)
Cc1ccc(OCCOCCOCCOCCOc2ccc(C)n(O)c2=S)c(=S)n1O | 33.3% (inactive)
CN1CCN(Cc2ccc(NC(=O)c3cncc(C#Cc4c(N)ncc5cc(F)ccc45)c3)cc2C(F)(F)F)CC1 | 67.4% (inactive)
COc1cc(OC)cc(C(=O)Nc2cnc(Nc3ccc(N4CCOCC4)nc3)nc2Oc2ccc(C(F)(F)F)cc2)c1 | 81.9% (inactive)
C#CC(F)(F)[C@]1(O)CCC2C3CCC4=CC(=O)CCC4=C3[C@@H](c3ccc(N(C)C)cc3)C[C@@]21C (stereo not given in full) | 89.7% (inactive)
CCCc1cc(CCC)n2nc(N)nc2n1 | 114% (inactive)
O=C(Nc1ccccc1)Nc1ccccc1CNc1nc(Nc2ccc(OCCN3CCCC3)cc2)ncc1Cl | 94.8% (inactive)
CN(C)CCOc1nc2c3cc([N+](=O)[O-])ccc3nn2c2ccccc12 | 60.8% (inactive)
COc1cc(-c2ccc(-c3ccc(C(=N)N)s3)s2)cc(OC)c1OC | 82.8% (inactive)
Cc1[nH]c(C2CC(c3ccc(C(F)(F)F)c(F)c3)=NN2C)c(C)c1C(=O)NCC(F)(F)F (stereo not given) | 116% (inactive)
Nc1nc(=O)n([C@H]2CC=C(CO)O2)cc1F | 99.3% (inactive)
Oc1ccc(C(c2ccc(O)cc2)c2ccc(Cl)cn2)cc1 | -3.31% (active)
O=C1NC(=O)C(=Cc2cc(-c3ccc(Cl)cc3)n(-c3ccccc3)n2)C(=O)N1 | 88.3% (inactive)
CCC(C)C(N)C(=O)NC(CC(C)C)C(=O)N1CCCC1C(=O)NC(Cc1c[nH]c2ccccc12)C(=O)NC(CCCCN)C(=O)NC(Cc1c[nH]c2ccccc12)C(=O)N1CCCC1C(=O)NC(Cc1c[nH]c2ccccc12)C(=O)NC(Cc1c[nH]c2ccccc12)C(=O)N1CCCC1C(=O)NC(Cc1c[nH]c2ccccc12)C(=O)NC(CCCNC(=N)N)C(=O)NC(CCCNC(=N)N)C(N)=O (stereo not given) | 124% (inactive)
CN1CCN(CC(=O)N(C)c2ccc(N=C(c3ccccc3)c3c(O)[nH]c4ccc([N+](=O)[O-])cc34)cc2)CC1 | 103% (inactive)
O=c1[nH]c(CN2CCN(c3ccccc3)CC2)nc2c(Br)cc(Br)cc12 | 120% (inactive)
Nc1ccc(Cl)c2c(=O)c3ccccc3[nH]c12 | 78.1% (inactive)
COc1cc(NC(=O)c2cncnc2Nc2ccc3c(ccn3Cc3cccc(F)c3)c2)cc(OC)c1 | 76.8% (inactive)
CS(=O)(=O)Nc1cc(-c2ccc3ncnc(Nc4cccc(Cl)c4)c3c2)cnc1Cl | -20.4% (active)

SMILES | growth
CCN1C(=O)N(CC)C2C1NN=c1s/c(=C\c3ccccc3)c(=O)n12 (stereo not given) | 65.6% (inactive)
CN(C)c1ccc(Cc2cc(-c3ccccc3)nn(C/C(=N/O)c3ccccc3)c2=O)cc1 | 84.5% (inactive)
CCNc1nc(-c2ccc(Cl)c(OC)c2)c(-c2ccnc(NCCNS(=O)(=O)c3ccc(Cl)cc3)n2)s1 | 22.5% (inactive)
C#CCOC(=O)C(N)CSSCC(N)C(=O)O (stereo not given) | 100% (inactive)
COc1ccc(/C=N\NC(=O)c2ccc3nc(-c4ccc(Cl)cc4)[nH]c3c2)cc1 | 39.1% (inactive)
C#C[C@]1(O)CC[C@H]2[C@@H]3CC=C4c5sc(-c6cccc(C)c6)nc5CC[C@]4(C)[C@H]3CC[C@@]21C | 110% (inactive)
O=C(COc1ccc(/C=C2\Oc3ccccc3C2=O)cc1)Nc1nccs1 | 134% (inactive)
O=C1NCCN1/N=C/c1c(Cl)n(Cc2ccc(Cl)cc2)c2ccccc12 | 90.8% (inactive)
C=CN(C(=O)N1CCN(c2cc3c(cc2F)c(=O)c(C(=O)O)cn3C2CC2)CC1)c1nc(-c2ccc(C)cc2)cs1 | 42.3% (inactive)
Cc1cc(=O)oc2cc(Oc3nc(-c4ccccc4)cn4c(-c5ccccc5)cnc34)ccc12 | 80.5% (inactive)
CCOC(=O)c1ccc2c(c1)c1c(C)c3cnccc3c(C)c1n2C | -65.3% (active)
Cn1ccnc1C(=O)/C=C/c1ccc(CC(=O)Nc2cc(F)c(F)c(F)c2)cc1 | 47.8% (inactive)
Cc1ccc(-c2nn(CC(=O)N3CCOCC3)c(N)c2C#N)cc1 | 105% (inactive)
Cc1ccc2c(c1)CC(O)CC1C(=O)N(CCO)CC(=O)N21 (stereo not given) | 88.6% (inactive)
COC(=O)c1cc(-c2ccc(OC)c(OC)c2)[nH]c1N/N=C/c1c(Cl)cccc1Cl | 57.2% (inactive)
CCN1C(=O)N(CC)C2C1NC(=S)N2/N=C/C=C/c1ccccc1 (stereo not given) | 49.6% (inactive)
COC(=O)c1sc(-c2ccc(C)cc2)cc1O | 99.2% (inactive)
N#Cc1c(-c2ccc(F)cc2)cc(-c2cccc(Cl)c2)[nH]c1=O | 54.3% (inactive)
CCOC(=O)c1cnc2sc(-c3ccc(OC)cc3)nc2c1Cl | 145% (inactive)
Cc1nc2c(c(-c3ccccc3)n1)Cc1c(ccc3ccccc13)O2 | 106% (inactive)
